Results on six compounds are retold here after PubChem BioAssay (EPA / NIEHS).

Assay [1] deals with Thyroid hormone receptor alpha (Rattus norvegicus) + Thyroid hormone receptor beta (Rattus norvegicus) (UniProt P18113+P63059). In words: TOX21_TR_LUC_GH3_Antagonist_Followup: Tox21 GH3 Thyroid Hormone Receptor Antagonism Luciferase Follow-Up Assay (AID 2283942; active = hit-call score of the fitted dose curve at least 0.9, where 1 is the maximum). Put shortly:
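Confirmatory qHTS, antagonist mode: T3 (1.0 nM final) + test cpd, 15 conc, 92 uM–5nM final, GH3 rat pituitary line, 24 h, 37C. Luc reporter, RLU vs DMSO.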

The target in assay [2] is THRA (gene 7067) (UniProt P10827). The assay is described as follows: TOX21_TRA_COA_Antagonist_Followup_ratio: Tox21 Thyroid Hormone Receptor alpha Antagonism through Coactivator Recruitment Follow-Up Assay, Ratio (AID 2283953; active = hit-call score of the fitted dose curve at least 0.9, where 1 is the maximum). Put shortly: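 This follow-up to the GH3 luciferase screen checks specificity in a cell-free format. It measures SRC-2 coactivator peptide binding to TRα LBD by TR-FRET and scores loss of ratio signal relative to DMSO.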

Assay [3] concerns the target THRB (gene 7068) (UniProt P10828). In words: TOX21_TRB_BLA_Antagonist_Followup_ratio: Tox21 Thyroid Hormone Receptor beta Antagonism Beta-lactamase (BLA) Follow-Up Assay, Ratio (AID 2283958; active = hit-call score of the fitted dose curve at least 0.9, where 1 is the maximum). Put shortly: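 GAL4-DBD/human TRβ-LBD fusion in GeneBLAzer UAS-bla HEK293T cells, 3,000 cells/well in phenol red-free DMEM with 2% charcoal-stripped FBS; compounds at 11 concentrations in triplicate, 18 h at 37C. CCF4-AM substrate 2 h, 460:530 nm ratio relative to DMSO.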

A short description of assay [4]: TOX21_TRB_BLA_Antagonist_Followup_viability: Viability Assessment in the Tox21 Thyroid Hormone Receptor beta Antagonism Beta-lactamase (BLA) Follow-Up Assay (AID 2283961; active = hit-call score of the fitted dose curve at least 0.9, where 1 is the maximum). The essentials:
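ATP-based CellTiter-Glo luminescence (30 min, room temperature) run in the same wells as the TRβ-bla readout. Cells: GeneBLAzer HEK293T expressing GAL4-TRβ LBD, exposed 18 h at 37C to compounds at 11 concentrations in triplicate, stripped-serum medium.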

Assay [5] concerns the target THRB (gene 7068) (UniProt P10828). The assay is described as follows: TOX21_TRB_COA_Antagonist_Followup_ratio: Tox21 Thyroid Hormone Receptor beta Antagonism through Coactivator Recruitment Follow-Up Assay, Ratio (AID 2283967; active = hit-call score of the fitted dose curve at least 0.9, where 1 is the maximum). The essentials: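 Test compound was incubated with 5.0 nM GST-TRβ LBD in 0.10% BSA. Then 200 nM fluorescein-SRC-2 peptide and 2 nM terbium anti-GST antibody were added. TR-FRET (520:495 nm) was measured and normalized to DMSO and T3 controls.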

The target in assay [6] is Retinoic acid receptor RXR-alpha (Homo sapiens) (UniProt P19793). In words: TOX21_TR_RXR_BLA_Antagonist_Followup_ratio: Tox21 Thyroid Hormone Receptor beta Retinoid X Receptor alpha (RXRa) Antagonism Beta-lactamase (BLA) Follow-Up Assay, Ratio (AID 2283972; active = hit-call score of the fitted dose curve at least 0.9, where 1 is the maximum). The essentials:
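After 5 h attachment at 37C, HEK293T RXRa-bla cells (2,500/well, 2% charcoal-stripped FBS, no phenol red) received compounds at 11 concentrations in triplicate for 16 h. Beta-lactamase read as 460:530 nm ratio after 2 h RT substrate loading.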

Assay [7] can be described thus: TOX21_TR_RXR_BLA_Antagonist_Followup_viability: Viability Assessment in the Tox21 Thyroid Hormone Receptor beta Retinoid X Receptor alpha (RXRa) Antagonism Beta-lactamase (BLA) Follow-Up Assay (AID 2283979; active = hit-call score of the fitted dose curve at least 0.9, where 1 is the maximum). The essentials:
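Follow-up compounds (11 concentrations, triplicate) were incubated 16 h at 37C/5% CO2 with HEK293T RXRa-bla cells seeded at 2,500/well in charcoal-stripped-serum medium. ATP content by CellTiter-Glo luminescence gave viability; curves fitted in both directions against DMSO.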

Assay [8] can be described thus: TOX21_PR_BLA_Followup_Antagonist_viability: Viability Assessment in the Tox21 HEK293 Progesterone Receptor (PR) Antagonism Beta-lactamase Follow-Up Assay (AID 2283936; active = hit-call score of the fitted dose curve at least 0.9, where 1 is the maximum;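 note: hits lower the luminescence signal meaning cytotoxicity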). The essentials:
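PR-UAS-bla HEK293T cells (3,000/well, 2% charcoal-stripped FBS) given compound plus R5020 agonist, 16 h at 37C. CellTiter-Glo added after bla read, 30 min at room temperature; luminescence loss indicates cytotoxicity.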

Assay [9] deals with PGR (gene 5241) (UniProt P06401). The assay is described as follows: TOX21_PR_LUC_Followup_Antagonist: Tox21 HEK293 Progesterone Receptor (PR) Antagonism Luciferase Follow-Up Assay (AID 2283938; active = hit-call score of the fitted dose curve at least 0.9, where 1 is the maximum;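 note: curve fitted upward as signal gain over DMSO baseline despite antagonist label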). The essentials: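 Luminescence from ONE-Glo was measured 30 min after reagent addition, following 16 h exposure of HEK293-PR-A-luc cells (3,000/well, plated 5 h earlier) to DMSO-dissolved compounds at 37C; DMSO served as baseline.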

Assay [10] in a line: TOX21_PR_LUC_Followup_Agonist_viability: Viability Assessment in the Tox21 HEK293 Progesterone Receptor (PR) Agonism Luciferase Follow-Up Assay (AID 2283941; active = hit-call score of the fitted dose curve at least 0.9, where 1 is the maximum;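 note: loss of signal means cytotoxicity so actives lower viability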). The essentials:
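HEK293-PR-A-luc cells, pre-cultured 5 days in 10% charcoal-stripped FBS, were seeded at 3,000 cells/well, rested 5 h at 37C, then given compound in DMSO for 16 h at 37C. Cellular ATP was read by CellTiter-Glo luminescence; signal loss indicates cytotoxicity.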

Assay [11] can be described thus: CCTE_Harrill_HTTr_Viability_DMEM_6hr: (Pilot) CCTE's 6-hour Cell Viability Assessment for the High-Throughput Transcriptomics (HTTr) Platform, in MCF-7 cells cultured in DMEM + 10% fetal bovine serum, Harrill Lab (AID 2283973). Put shortly: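 MCF-7 cells in DMEM + 10% FBS, eight-point dilution series, 6 h exposure. Membrane integrity by propidium iodide exclusion with high-content imaging; bidirectional fit versus DMSO.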

Assay [12] can be described thus: CCTE_Harrill_HTTr_Viability_DMEM_12hr: (Pilot) CCTE's 12-hour Cell Viability Assessment for the High-Throughput Transcriptomics (HTTr) Platform, in MCF-7 cells cultured in DMEM + 10% fetal bovine serum, Harrill Lab (AID 2283974). The essentials: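 MCF-7 cells in DMEM + 10% FBS exposed 12 h to an eight-point dilution series; membrane integrity scored by propidium iodide exclusion with high-content imaging, bidirectional fitting versus DMSO.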

Assay [13] is described as follows: CCTE_Harrill_HTTr_Viability_DMEM_24hr: (Pilot) CCTE's 24-hour Cell Viability Assessment for the High-Throughput Transcriptomics (HTTr) Platform, in MCF-7 cells cultured in DMEM + 10% fetal bovine serum, Harrill Lab (AID 2283975). Put shortly:
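MCF-7 cells in DMEM with 10% FBS exposed for 24 hours to an eight-point dilution series. Membrane integrity by propidium iodide exclusion with high content imaging; bidirectional fit against DMSO.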

Assay [14] is described as follows: CCTE_Harrill_HTTr_Viability_PRF_DMEM_6hr: (Pilot) CCTE's 6-hour Cell Viability Assessment for the High-Throughput Transcriptomics (HTTr) Platform, in MCF-7 cells cultured phenol red-free DMEM + 10% charcoal-stripped fetal bovine serum, Harrill Lab (AID 2283976). Put shortly:
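MCF-7 cells in phenol red-free DMEM with 10% charcoal-stripped FBS exposed 6 hours to an eight-point dilution series. Propidium iodide exclusion imaged; curves fitted bidirectionally against DMSO.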

The nature of assay [15]: CCTE_Harrill_HTTr_Viability_PRF_DMEM_12hr: (Pilot) CCTE's 12-hour Cell Viability Assessment for the High-Throughput Transcriptomics (HTTr) Platform, in MCF-7 cells cultured in phenol red-free DMEM + 10% charcoal-stripped fetal bovine serum, Harrill Lab (AID 2283977). The essentials: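 MCF-7 cells in phenol red-free DMEM with 10% charcoal-stripped FBS exposed 12 hours to an eight-point dilution series. Viability assessed by high-content imaging of propidium iodide exclusion; bidirectional fit versus DMSO.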

The nature of assay [16]: CCTE_Harrill_HTTr_Viability_PRF_DMEM_24hr: (Pilot) CCTE's 24-hour Cell Viability Assessment for the High-Throughput Transcriptomics (HTTr) Platform, in MCF-7 cells cultured in phenol red-free DMEM + 10% charcoal-stripped fetal bovine serum, Harrill Lab (AID 2283980). Put shortly:
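MCF-7 cells in phenol red-free DMEM with 10% charcoal-stripped FBS, eight-point dilution series, 24 h exposure. Membrane integrity by propidium iodide exclusion with high content imaging; bidirectional fit vs DMSO.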

Assay [17] in a line: CCTE_Harrill_HTTr_Apoptosis_DMEM_6hr: (Pilot) CCTE's 6-hour Apoptosis Assessment for the High-Throughput Transcriptomics (HTTr) Platform, in MCF-7 cells cultured in DMEM + 10% fetal bovine serum, Harrill Lab (AID 2283981). The essentials: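 Caspase-3/7 activation read by high content imaging with CellEvent Caspase 3/7 Green in MCF-7 cells (DMEM + 10% FBS), 6 h after dosing; eight-point dilution series. Bidirectional fitting relative to DMSO baseline.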

Assay [18] is described as follows: CCTE_Harrill_HTTr_Apoptosis_DMEM_12hr: (Pilot) CCTE's 12-hour Apoptosis Assessment for the High-Throughput Transcriptomics (HTTr) Platform, in MCF-7 cells cultured in DMEM + 10% fetal bovine serum, Harrill Lab (AID 2283982). The essentials:
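MCF-7 cells in DMEM + 10% FBS, exposed 12 h to an eight-point dilution series; caspase-3/7 activation imaged with CellEvent Green. Bidirectional fit versus DMSO.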

Assay [19] can be described thus: CCTE_Harrill_HTTr_Apoptosis_DMEM_24hr: (Pilot) CCTE's 24-hour Apoptosis Assessment for the High-Throughput Transcriptomics (HTTr) Platform, in MCF-7 cells cultured in DMEM + 10% fetal bovine serum, Harrill Lab (AID 2283983). The essentials: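 MCF-7 cells in DMEM + 10% FBS, eight-point dilution series, 24 h exposure. Caspase-3/7 activation imaged by high-content imaging with CellEvent Caspase 3/7 Green. Bidirectional curve fitting against DMSO baseline.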

A short description of assay [20]: TOX21_PR_LUC_Followup_Antagonist_viability: Viability Assessment in the Tox21 HEK293 Progesterone Receptor (PR) Antagonism Luciferase Follow-Up Assay (AID 2283940; active = hit-call score of the fitted dose curve at least 0.9, where 1 is the maximum). The essentials:
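HEK293-PR-A-luc cells, precultured 5 days in assay medium with 10% charcoal-stripped FBS, were seeded at 3,000 cells/well, treated with compounds in DMSO for 16 h at 37C, and viability was read as cellular ATP by CellTiter-Glo luminescence.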

Inconclusive results are not listed. Activity calls are given as the source filed them. Rule for the calls, unless noted: active = hit-call score of the fitted dose curve at least 0.9, where 1 is the maximum; inactive = score below 0.9.

Chain of PGR (gene 5241) (P06401 whole entry, looked up): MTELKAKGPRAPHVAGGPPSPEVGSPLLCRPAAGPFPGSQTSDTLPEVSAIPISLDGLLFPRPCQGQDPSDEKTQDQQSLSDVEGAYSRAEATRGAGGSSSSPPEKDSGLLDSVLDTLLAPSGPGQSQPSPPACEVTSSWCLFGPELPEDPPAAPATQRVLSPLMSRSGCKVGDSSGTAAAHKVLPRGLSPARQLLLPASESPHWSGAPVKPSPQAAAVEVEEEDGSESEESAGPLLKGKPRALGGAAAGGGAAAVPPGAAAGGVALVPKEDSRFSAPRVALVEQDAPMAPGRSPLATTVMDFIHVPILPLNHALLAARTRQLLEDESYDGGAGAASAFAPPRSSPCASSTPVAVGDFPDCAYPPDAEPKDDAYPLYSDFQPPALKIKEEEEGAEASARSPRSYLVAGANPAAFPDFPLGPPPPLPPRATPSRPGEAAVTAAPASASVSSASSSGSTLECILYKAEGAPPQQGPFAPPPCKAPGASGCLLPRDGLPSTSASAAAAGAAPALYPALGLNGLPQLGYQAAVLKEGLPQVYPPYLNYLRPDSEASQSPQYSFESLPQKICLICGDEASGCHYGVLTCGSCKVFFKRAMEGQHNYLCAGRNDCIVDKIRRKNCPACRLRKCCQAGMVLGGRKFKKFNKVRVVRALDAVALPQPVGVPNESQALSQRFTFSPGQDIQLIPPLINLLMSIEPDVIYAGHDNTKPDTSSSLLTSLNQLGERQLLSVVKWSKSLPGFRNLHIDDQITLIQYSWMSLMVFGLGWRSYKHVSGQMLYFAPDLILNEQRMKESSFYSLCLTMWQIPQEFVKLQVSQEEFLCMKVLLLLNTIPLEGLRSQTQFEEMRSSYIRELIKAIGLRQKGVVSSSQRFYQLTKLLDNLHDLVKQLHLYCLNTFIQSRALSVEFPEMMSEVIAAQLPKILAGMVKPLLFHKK
Chain of THRB (gene 7068) (P10828 whole entry, looked up, the tested form may be a part): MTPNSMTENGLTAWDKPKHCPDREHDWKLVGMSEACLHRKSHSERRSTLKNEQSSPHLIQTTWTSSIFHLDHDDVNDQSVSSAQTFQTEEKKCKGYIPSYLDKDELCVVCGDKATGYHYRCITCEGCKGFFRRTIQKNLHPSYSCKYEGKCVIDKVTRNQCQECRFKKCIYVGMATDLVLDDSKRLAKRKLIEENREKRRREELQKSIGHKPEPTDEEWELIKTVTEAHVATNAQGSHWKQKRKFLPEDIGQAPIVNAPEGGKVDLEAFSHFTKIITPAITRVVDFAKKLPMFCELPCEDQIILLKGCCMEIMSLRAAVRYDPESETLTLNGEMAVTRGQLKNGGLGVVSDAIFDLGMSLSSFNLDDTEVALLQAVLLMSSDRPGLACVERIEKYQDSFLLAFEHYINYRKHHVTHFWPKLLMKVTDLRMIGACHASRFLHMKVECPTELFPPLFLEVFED
Chain of THRA (gene 7067) (P10827 whole entry, looked up, the tested form may be a part): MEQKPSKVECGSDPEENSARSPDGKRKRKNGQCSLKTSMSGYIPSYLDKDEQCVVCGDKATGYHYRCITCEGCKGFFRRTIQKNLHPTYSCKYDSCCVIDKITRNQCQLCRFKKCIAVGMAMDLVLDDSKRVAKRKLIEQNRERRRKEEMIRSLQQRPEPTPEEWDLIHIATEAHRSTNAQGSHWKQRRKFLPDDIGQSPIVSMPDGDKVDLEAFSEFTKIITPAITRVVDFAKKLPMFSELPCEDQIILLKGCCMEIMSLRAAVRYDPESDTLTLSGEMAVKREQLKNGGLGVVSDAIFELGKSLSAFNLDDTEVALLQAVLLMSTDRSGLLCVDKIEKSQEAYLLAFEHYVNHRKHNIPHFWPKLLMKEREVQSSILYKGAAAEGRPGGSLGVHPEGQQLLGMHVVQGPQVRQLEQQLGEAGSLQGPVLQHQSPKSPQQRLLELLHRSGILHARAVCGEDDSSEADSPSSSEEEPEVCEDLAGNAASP
Chain of Retinoic acid receptor RXR-alpha (Homo sapiens) (P19793 whole entry, looked up): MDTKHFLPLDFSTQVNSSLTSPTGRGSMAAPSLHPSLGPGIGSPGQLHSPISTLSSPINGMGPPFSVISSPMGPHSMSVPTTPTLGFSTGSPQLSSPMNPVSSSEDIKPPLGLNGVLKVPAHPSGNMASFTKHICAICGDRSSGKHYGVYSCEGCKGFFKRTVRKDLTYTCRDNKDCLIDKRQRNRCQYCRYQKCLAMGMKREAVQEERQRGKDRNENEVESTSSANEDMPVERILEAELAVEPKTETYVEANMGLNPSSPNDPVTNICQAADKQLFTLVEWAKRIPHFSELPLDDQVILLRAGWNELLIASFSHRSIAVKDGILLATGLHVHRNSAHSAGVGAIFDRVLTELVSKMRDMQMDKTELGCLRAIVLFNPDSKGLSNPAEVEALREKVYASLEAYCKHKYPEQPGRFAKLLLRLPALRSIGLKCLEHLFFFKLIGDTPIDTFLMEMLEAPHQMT

For `CC1(c2ccc(Oc3ccccc3)cc2)OC(=O)N(Nc2ccccc2)C1=O` (stereo not given), the AC50 in assay [1] is 25.7 µM (active); in assay [4], 22 µM (active); in assay [6], 28.9 µM (active); in assay [7], 38.5 µM (active). For the same compound, the result in [2], in assay [3] and in assay [5] was inactive.
For `ClC1C(Cl)C(Cl)C(Cl)C(Cl)C1Cl` (stereo not given), the call in assay [8], in assay [9] and in [10] was inactive.
Regarding `O=S(=O)(O)C(F)(F)C(F)(F)C(F)(F)C(F)(F)C(F)(F)C(F)(F)C(F)(F)C(F)(F)F`, the result in assay [11], in [12], in assay [13], in assay [14], in assay [15] and in assay [16] was inactive. The outcome in assay [17], in assay [18] and in [19] was inactive.
Take `O=C(O)C(F)(F)C(F)(F)C(F)(F)C(F)(F)C(F)(F)C(F)(F)C(F)(F)F`: the result in assay [11], in assay [12], in assay [13], in [14], in assay [15] and in [16] was inactive. Besides, the outcome in assay [17], in [18] and in assay [19] was inactive.
For `CCCN(CCOc1c(Cl)cc(Cl)cc1Cl)C(=O)n1ccnc1`, the compound was called inactive in assay [8], in assay [20], in [10], in assay [11], in [12] and in [13]. Also, the outcome in assay [14], in assay [15], in assay [17], in assay [18] and in assay [19] was inactive. In addition, the AC50 in assay [9] was 57.9 µM (active); in assay [16] it was 9.92 µM (active).
Turning to `COP(=S)(OC)Oc1ccc([N+](=O)[O-])cc1`, the call in assay [8], in assay [20] and in [10] was inactive. Besides, the AC50 in [9] was 33.5 µM (active).

The term AC50 denotes the concentration giving half of the maximal activity seen.
